Data taken from PubChem BioAssay AID1159580 (chemical genetic matrix, 2015).
The campaign covered roughly 5,500 compounds. About 2,000 (36%) were called active. Roughly 18% stayed inconclusive and do not appear here. Cut-off read from the data, not from the text of the source: active = normalized growth mostly below about 0.91 (no sharp cut-off); inconclusive = no clear call, values can overlap the other calls; inactive = mostly above about 0.92. The list shows a part of the results.

Assay: chemical genetic growth profiling, strain panel (AID 1159580);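 note: tested at 20 µM; growth read once vehicle control cultures reached saturation at 30 °C; 1 = growth at the plate median or of vehicle wells; lower values mean less growth of the strain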
Settings: S. cerevisiae deletion strains, growth OD

Measured: normalized growth

CN1Cc2c(ccc3c2OCO3)C2C(O)Cc3cc4c(cc3C21)OCO4 (stereo not given)
inactive: locus YAL013W, strain DEP1, hits give low values 0.992 | locus YBR021W, strain FUR4, hits give low values 0.939 | locus YBR229C, strain ROT2, hits give low values 1 | locus YCL029C, strain bik1, hits give low values 1.03 | locus YDL035C, strain GPR1, hits give low values 0.985 | locus YDL074C, strain BRE1, hits give low values 0.982 | locus YDL101C, strain DUN1, hits give low values 0.996 | locus YDL134C, strain PPH21, hits give low values 0.977 | locus YDL185W, strain tfp1, hits give low values 1.02 | locus YDL192W, strain arf1, hits give low values 0.999 | locus YDR101C, strain arx1, hits give low values 0.999 | locus YDR162C, strain NBP2, hits give low values 0.991 | locus YDR318W, strain mcm21, hits give low values 0.998 | locus YDR388W, hits give low values 0.987 | locus YDR502C, strain sam2, hits give low values 0.984 | locus YEL061C, strain CIN8, hits give low values 0.992 | locus YER110C, hits give low values 1.01 | locus YER155C, strain BEM2, hits give low values 0.997 | locus YER167W, strain BCK2, hits give low values 0.989 | locus YGL078C, strain dbp3, hits give low values 1.02 | locus YGL086W, strain mad1, hits give low values 0.989 | locus YGL248W, strain PDE1, hits give low values 0.995 | locus YGR078C, strain PAC10, hits give low values 0.998 | locus YGR135W, strain pre9, hits give low values 0.98 | locus YGR252W, strain gcn5, hits give low values 0.96 | locus YHR030C, strain SLT2, hits give low values 0.999 | locus YHR079C, strain IRE1 (second series), hits give low values 1.01 | locus YHR094C, strain hxt1, hits give low values 1.01 | locus YHR129C, strain ARP1, hits give low values 0.994 | locus YHR200W, strain rpn10, hits give low values 1 | locus YIL066C, strain RNR3, hits give low values 1 | locus YIL073C, strain SPO22, hits give low values 1.04 | locus YIL125W, strain kgd1, hits give low values 1.02 | locus YIR030C, strain dcg1, hits give low values 1 | locus YJL095W, strain BCK1, hits give low values 0.985 | locus YJL134W, strain LCB3, hits give low values 1.01 | locus YJL168C, strain set2, hits give low values 1 | locus YJL187C, strain SWE1 (second series), hits give low values 1 | locus YJR043C, strain POL32, hits give low values 1.01 | locus YJR075W, strain HOC1, hits give low values 0.983 | locus YKL009W, strain mrt4, hits give low values 1.01 | locus YKL068W, hits give low values 1 | locus YKL085W, strain MDH1 (second series), hits give low values 1.01 | locus YKL085W, strain MDH1, hits give low values 1.01 | locus YKL190W, strain CNB1, hits give low values 0.988 | locus YKR001C, strain vps1, hits give low values 0.997 | locus YLR039C, strain RIC1, hits give low values 0.977 | locus YLR058C, strain SHM2, hits give low values 0.992 | locus YLR102C, strain apc9, hits give low values 1.01 | locus YLR262C, strain YPT6, hits give low values 0.981 | locus YLR268W, strain sec22, hits give low values 1 | locus YLR330W, strain CHS5, hits give low values 1.01 | locus YLR342W, strain FKS1 (second series), hits give low values 0.982 | locus YLR371W, strain rom2, hits give low values 1.01 | locus YLR418C, strain cdc73, hits give low values 0.956 | locus YML016C, strain PPZ1, hits give low values 1 | locus YML032C, strain rad52, hits give low values 0.991 | locus YML124C, strain tub3, hits give low values 1.02 | locus YMR078C, strain ctf18, hits give low values 1.01 | locus YMR223W, strain ubp8, hits give low values 0.998 | locus YMR307W, strain GAS1, hits give low values 0.95 | locus YNL067W, strain RPL9B, hits give low values 0.994 | locus YNL128W, strain TEP1, hits give low values 0.996 | locus YNL233W, strain BNI4, hits give low values 1 | locus YNL250W, strain rad50, hits give low values 1.02 | locus YNL271C, strain bni1, hits give low values 1.02 | locus YNL298W, strain CLA4, hits give low values 1.03 | locus YNL307C, strain MCK1, hits give low values 1.02 | locus YNL322C, strain KRE1, hits give low values 0.999 | locus YNR052C, strain pop2, hits give low values 0.997 | locus YOL006C, strain TOP1, hits give low values 0.92 | locus YOL012C, strain htz1 1.21 | locus YOL147C, strain pex11, hits give low values 1 | locus YOR061W, strain CKA2, hits give low values 1 | locus YOR069W, strain VPS5, hits give low values 1 | locus YOR136W, strain idh2, hits give low values 1.04 | locus YOR144C, strain elg1, hits give low values 1.01 | locus YOR184W, strain ser1, hits give low values 0.984 | locus YOR316C, strain cot1, hits give low values 1.01 | locus YPL055C, strain LGE1, hits give low values 0.978 | locus YPR119W, strain clb2, hits give low values 1.01 | locus YPR141C, strain kar3, hits give low values 1.01 | locus YPR163C, strain tif3, hits give low values 1.04 | locus YPR167C, strain met16, hits give low values 1.01 | strain wtn01, hits give low values 1
